Measured values: PMC4336329 (PLoS ONE, 2015)
Screen size: about 310,000 compounds; about 14,000 (4.5%) showed an effect of 50% or more. The effect is printed as a negative number. Shown is part of a subset that was picked to be rich in strong results.

Target: human ether-à-go-go-related gene (hERG) potassium channel (human, UniProt Q12809)
Assay: primary screen, population patch clamp on CHO cells stably expressing hERG; higher = less effect of the substance
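Note: peak tail current of the secondary pulse compared with the same well before compound.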

Chain of human ether-à-go-go-related gene (hERG) potassium channel (Q12809 whole entry, looked up): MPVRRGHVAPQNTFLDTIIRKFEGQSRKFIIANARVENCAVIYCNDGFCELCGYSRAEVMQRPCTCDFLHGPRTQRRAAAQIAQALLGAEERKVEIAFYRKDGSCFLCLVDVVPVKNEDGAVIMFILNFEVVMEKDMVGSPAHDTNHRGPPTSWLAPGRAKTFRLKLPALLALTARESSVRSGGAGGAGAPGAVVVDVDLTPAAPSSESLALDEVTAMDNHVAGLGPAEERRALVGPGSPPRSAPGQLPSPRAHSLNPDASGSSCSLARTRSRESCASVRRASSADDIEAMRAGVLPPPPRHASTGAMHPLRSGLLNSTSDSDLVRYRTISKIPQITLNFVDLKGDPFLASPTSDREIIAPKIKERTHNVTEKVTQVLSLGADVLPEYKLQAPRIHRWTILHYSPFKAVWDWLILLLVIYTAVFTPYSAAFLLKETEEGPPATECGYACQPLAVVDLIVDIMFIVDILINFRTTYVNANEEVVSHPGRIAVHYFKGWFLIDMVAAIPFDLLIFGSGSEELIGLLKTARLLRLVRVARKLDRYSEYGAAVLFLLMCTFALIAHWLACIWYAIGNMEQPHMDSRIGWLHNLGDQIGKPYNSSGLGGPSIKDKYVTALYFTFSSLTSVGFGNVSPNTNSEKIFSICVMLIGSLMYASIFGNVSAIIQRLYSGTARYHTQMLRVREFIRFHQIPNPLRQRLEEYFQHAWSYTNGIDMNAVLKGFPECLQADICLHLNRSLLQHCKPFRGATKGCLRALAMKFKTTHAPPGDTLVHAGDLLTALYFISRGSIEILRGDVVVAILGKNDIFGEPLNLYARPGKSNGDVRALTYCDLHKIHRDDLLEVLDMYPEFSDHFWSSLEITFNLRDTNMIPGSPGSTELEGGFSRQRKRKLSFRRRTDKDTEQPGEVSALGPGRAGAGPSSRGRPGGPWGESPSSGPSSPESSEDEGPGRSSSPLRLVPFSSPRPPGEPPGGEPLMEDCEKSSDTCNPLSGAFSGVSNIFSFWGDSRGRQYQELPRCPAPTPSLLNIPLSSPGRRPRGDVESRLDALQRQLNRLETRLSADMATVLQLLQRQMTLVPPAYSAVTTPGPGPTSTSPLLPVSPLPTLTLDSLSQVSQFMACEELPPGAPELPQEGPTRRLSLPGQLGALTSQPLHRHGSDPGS

SMILES | hERG current change (%, negative = inhibition) at 10uM
CC(=O)Nc1ccc(NCc2ccc(C)s2)cc1 | -3.79%
COc1ccc(C(=O)C2CCN(C(=S)NCC3CCCO3)CC2)cc1 (stereo not shown) | -7.23%
NC(=S)N/N=C1/CCSc2ccc3ccccc3c21 | -23.4%
CCC1CCCCN1CC(=O)c1ccc(OC(F)F)cc1 (stereo not shown) | -77.7%
Cc1cc(C)cc(N(C(=O)c2snc(C(N)=O)c2N)C(C(=O)NCC2CCCO2)c2cccs2)c1 (stereo not shown) | -18.7%
CCOC(=O)c1cc2c(=O)n3ccccc3nc2n(CC(C)C)c1=NC(=O)c1c(-c2c(F)cccc2Cl)noc1C | 5.66%
COc1ccc(C2c3c(oc4ccccc4c3=O)C(=O)N2CCCN2CCOCC2)cc1 (stereo not shown) | -7.15%
CN(CC(=O)NCC1CCCCC1)CC(=O)Nc1ccccc1Br | -21.2%
O=C1CC(N2CCN(S(=O)(=O)c3ccccc3)CC2)C(=O)N1c1ccccc1 (stereo not shown) | 1.87%
COc1ccccc1NS(=O)(=O)c1ccc2oc(=S)[nH]c2c1 | 2.14%
CC1CCN(c2nc3ccccc3n2CC(=O)c2ccccc2)CC1 | 56%
O=C(CNC1C(=O)Nc2ccccc21)Sc1ccccc1 (stereo not shown) | 22.3%
COc1ccc2cnn(-c3ccc(OC(F)(F)F)cc3)c(=O)c2c1OC | -6%
Cc1cc(C)nc(N(C#N)Cc2cccc3ccccc23)n1 | 3.61%
Oc1ccc(Cl)cc1Nc1nc(NCC2CCCO2)c2ccccc2n1 (stereo not shown) | 23%
N=c1c(C(=O)NCc2ccco2)cc2c(=O)n3ccccc3nc2n1Cc1ccccc1 | -79.3%
COc1ccc(/C=C(\NC(=O)c2ccccc2)C(=O)N2CCN(C)CC2)cc1OC | 20%
Cc1nc2ccn(Cc3ccccc3)c(=O)c2cc1C(=O)N1CCN(c2ccc(F)cc2)CC1 | -78.5%
CC(C)(OC(=O)c1ccc(C#N)cc1)c1cc2ccccc2c(=O)o1 | -73.1%
O=S(=O)(NNC(=S)NCC1CCCO1)c1cc(Cl)ccc1Cl (stereo not shown) | 9.42%
O=C(Nc1ccc(-c2csc(Nc3cccc(C(F)(F)F)c3)n2)cc1)c1cccc(C(F)(F)F)c1 | 9.98%
Cn1ncc(N)c1C(=O)Nc1cccc(C(F)(F)F)c1 | 1.42%
CCC1CCCCN1C(=O)CSc1nc(N)c(NC(=O)c2ccc(OC)c(OC)c2)c(=O)[nH]1 (stereo not shown) | 4.63%
O=[N+]([O-])c1ccc(N2CCN(S(=O)(=O)c3ccc(Cl)cc3)CC2)cc1NCc1cccnc1 | 2.59%
Cc1ccc(-c2csc(NC(=O)c3ccccc3Cl)c2C(=O)O)cc1 | 20.8%
C=CCn1c2ccccc2c2nnc(SCCN3CCCCC3)nc21 | -46.4%
Cc1cc(Cl)ccc1OCC(=O)NNC(=O)c1ccco1 | 8.38%
CCc1cc2c(=O)n(Cc3ccco3)c(SCC(=O)N(C)C3CCS(=O)(=O)C3)nc2s1 (stereo not shown) | -79.1%
